# Source: PubChem BioAssay AID2716 (Broad Institute, 2010)
# Hit rate of the full screen: of about 320,000 compounds, about 3,300 (1%) were called active. The sample holds actives, similar compounds and a random draw of the others, so the mix is not that of the screen. Unmarked numbers belong to inactive results.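 Rule for the calls: active = every valid replicate shows activation above 250% relative to neutral control wells; inactive = the rest, any valid replicate at or below 250%.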
# Assay: restored growth of temperature-sensitive Mot1-301 yeast – S. cerevisiae, ATP luminescence, 38.5C, SUMOylation pathway inhibitor project, primary screen (AID 2716)
# Conditions: S. cerevisiae Mot1-301 growth rescue, at 18.8 µM, active compounds read high
row,SMILES,growth rescue
1,O=c1c2ccccc2nc(-c2ccccc2)n1-c1ccccn1,-8.46%
2,CCOP(=O)(OCC)C(O)c1ccc(OC)cc1OC (stereo not given),-5.29%
3,O=C(Nc1cccc2ccccc12)N1CCC2(CC1)OCCO2,2.67%
4,COc1ccc(N=Cc2c(O)n(C)c(=O)[nH]c2=O)cc1,842% (active)
5,COc1ccc(-n2c(O)c(C(C)=Nc3ccc4c(c3)CCC4)c(=O)[nH]c2=O)cc1,-1.78%
6,C[C@@]1([C@@H](NP(=O)(c2ccccc2)c2ccccc2)c2ccccc2)C[C@H]1CCO,28.7%
7,COc1ccc(-n2c(-c3ccccc3)nc3ccccc3c2=O)cc1,524% (active)
8,Cc1ccc(-n2c(-c3ccc([N+](=O)[O-])cc3)nc3ccccc3c2=O)cc1,30.7%
9,CCCC(C)n1[nH]c(=O)c2c1NC(=O)CSC2c1ccc(OC)c(OC)c1 (stereo not given),-11.2%
10,COc1ccccc1-n1c(O)c(C=NC2CC2)c(=O)[nH]c1=O,-17.5%
11,CC(=NCc1ccc2c(c1)OCO2)c1c(O)[nH]c(=O)[nH]c1=O,-26.7%
12,CC(Cc1ccccc1)NCCC(c1ccccc1)c1ccccc1 (stereo not given),-27.1%
13,O=C(c1ccccc1[N+](=O)[O-])N1CCC2(CC1)OCCO2,-11.1%
14,c1ccc(CCN2CCC3(CC2)OCCO3)cc1,313% (active)
15,COc1ccccc1OC(=O)c1ccc(C)c(S(=O)(=O)N2CCOCC2)c1,-7.94%
